Results reported in PubChem BioAssay AID1159580 (chemical genetic matrix, 2015).
Screen size: about 5,500 compounds; about 2,000 (36%) were called active. Another 18% or so got no clear call; they are omitted. No stated cut-off is given here; in the data, active means normalized growth mostly below about 0.91 (no sharp cut-off); inconclusive means no clear call, values can overlap the other calls; inactive means mostly above about 0.92. The list shows a part of the results.

Test: chemical genetic growth profiling, strain panel (AID 1159580);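 further: tested at 20 µM; growth read once vehicle control cultures reached saturation at 30 °C; 1 = growth at the plate median or of vehicle wells; lower values mean less growth of the strain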
Settings: growth OD
[1] = S. cerevisiae deletion strains, locus YAL013W, strain DEP1, active compounds read low
[2] = S. cerevisiae deletion strains, locus YBR229C, strain ROT2, active compounds read low
[3] = S. cerevisiae deletion strains, locus YDL101C, strain DUN1, active compounds read low
[4] = S. cerevisiae deletion strains, locus YDL134C, strain PPH21, active compounds read low
[5] = S. cerevisiae deletion strains, locus YDR150W, strain NUM1, active compounds read low
[6] = S. cerevisiae deletion strains, locus YEL061C, strain CIN8, active compounds read low
[7] = S. cerevisiae deletion strains, locus YGR078C, strain PAC10, active compounds read low
[8] = S. cerevisiae deletion strains, locus YHR030C, strain SLT2, active compounds read low
[9] = S. cerevisiae deletion strains, locus YHR087W, strain rtc3, active compounds read low
[10] = S. cerevisiae deletion strains, locus YJL187C, strain SWE1, active compounds read low
[11] = S. cerevisiae deletion strains, locus YJR043C, strain POL32, active compounds read low
[12] = S. cerevisiae deletion strains, locus YJR075W, strain HOC1, active compounds read low
[13] = S. cerevisiae deletion strains, locus YLR039C, strain RIC1, active compounds read low
[14] = S. cerevisiae deletion strains, locus YLR058C, strain SHM2 (second series), active compounds read low
[15] = S. cerevisiae deletion strains, locus YLR085C, strain ARP6, active compounds read low
[16] = S. cerevisiae deletion strains, locus YLR262C, strain YPT6, active compounds read low
[17] = S. cerevisiae deletion strains, locus YML094W, strain GIM5, active compounds read low
[18] = S. cerevisiae deletion strains, locus YMR219W, strain ESC1, active compounds read low
[19] = S. cerevisiae deletion strains, locus YMR263W, strain SAP30, active compounds read low
[20] = S. cerevisiae deletion strains, locus YNL128W, strain TEP1, active compounds read low
[21] = S. cerevisiae deletion strains, locus YNL153C, strain GIM3, active compounds read low
[22] = S. cerevisiae deletion strains, locus YNL298W, strain CLA4 (second series), active compounds read low
[23] = S. cerevisiae deletion strains, locus YNL322C, strain KRE1, active compounds read low
[24] = S. cerevisiae deletion strains, locus YNR030W, strain Alg12, active compounds read low
[25] = S. cerevisiae deletion strains, locus YOL006C, strain TOP1, active compounds read low
[26] = S. cerevisiae deletion strains, locus YPL055C, strain LGE1, active compounds read low
[27] = S. cerevisiae deletion strains, locus YPL241C, strain CIN2, active compounds read low
[28] = S. cerevisiae deletion strains, locus YPR135W, strain CTF4, active compounds read low
[29] = S. cerevisiae strains, strain wild type, active compounds read low
[30] = S. cerevisiae deletion strains, locus YKL190W, strain CNB1, active compounds read low
[31] = S. cerevisiae deletion strains, locus YMR307W, strain GAS1, active compounds read low
[32] = S. cerevisiae deletion strains, locus YGR229C, strain SMI1, active compounds read low

Measured: normalized growth

NC(=NS(=O)(=O)c1cc(C(F)(F)F)cc(C(F)(F)F)c1)c1cccs1
inactive: [1] 0.975 | [2] 0.977 | S. cerevisiae deletion strains, locus YCL061C, strain MRC1, active compounds read low 0.996 | [3] 0.994 | [4] 0.984 | [5] 0.969 | [6] 0.934 | [7] 0.963 | [8] 0.975 | [9] 1.01 | [10] 0.987 | [11] 0.957 | [14] 0.967 | [15] 0.928 | [17] 0.927 | [18] 0.982 | [19] 0.978 | [20] 1 | [21] 0.991 | [22] 0.933 | [23] 0.977 | [24] 0.942 | [25] 0.949 | [26] 0.9 | [27] 0.946 | [28] 0.877 | [29] 0.978
active: [12] 0.89 | [13] 0.561 | [16] 0.578

NC(N)=NC(N)=Nc1cc(C(F)(F)F)cc(C(F)(F)F)c1
inactive: [1] 1 | [2] 0.999 | [3] 0.992 | [5] 0.998 | [6] 1.02 | [7] 0.995 | [8] 0.983 | [9] 0.99 | [10] 1 | [11] 1.01 | [12] 0.977 | [30] 1.01 | [13] 1.01 | [14] 1.01 | [15] 1.03 | [16] 1.01 | [17] 0.956 | [18] 1 | [19] 1.01 | [31] 0.963 | [21] 0.993 | [22] 0.988 | [23] 0.987 | [24] 1.01 | [26] 0.999 | [27] 1.12 | [28] 1 | [29] 1.01

c1ccc2c(c1)CCc1c-2[nH]c2ccccc12
active: [1] 0.641 | [2] 0.682 | [3] 0.62 | [4] 0.461 | [5] 0.704 | [6] 0.415 | [7] 0.732 | [32] 0.735 | [8] 0.137 | [9] 0.748 | [11] 0.751 | [12] 0.562 | [13] 0.162 | [14] 0.827 | [15] 0.109 | [16] 0.142 | [17] 0.467 | [18] 0.783 | [19] 0.634 | [21] 0.7 | [22] 0.23 | [23] 0.91 | [24] 0.418 | [25] 0.115 | [26] 0.322 | [27] 0.416 | [28] 0.294

CN1CCCC12NCCc1c2[nH]c2ccccc12 (stereo unspecified)
inactive: [1] 0.993 | [2] 1 | [3] 1 | [5] 0.98 | [6] 0.998 | [7] 0.993 | [32] 0.997 | [8] 0.981 | [9] 0.986 | [11] 0.999 | [12] 0.973 | [13] 0.976 | [14] 0.987 | [15] 0.991 | [16] 0.976 | [17] 1.06 | [18] 1.01 | [19] 0.985 | [21] 1 | [22] 0.982 | [23] 1 | [24] 0.965 | [26] 1.01 | [27] 0.969 | [28] 1.03

c1ccc2c3c([nH]c2c1)CNCC3
inactive: S. cerevisiae deletion strains, locus YBR021W, strain FUR4, active compounds read low 1.01 | [2] 0.999 | S. cerevisiae deletion strains, locus YCL029C, strain bik1, active compounds read low 1.02 | S. cerevisiae deletion strains, locus YDL035C, strain GPR1, active compounds read low 0.991 | S. cerevisiae deletion strains, locus YDL074C, strain BRE1, active compounds read low 1.01 | [3] 1.01 | S. cerevisiae deletion strains, locus YDL185W, strain tfp1, active compounds read low 1.01 | S. cerevisiae deletion strains, locus YDL192W, strain arf1, active compounds read low 0.997 | S. cerevisiae deletion strains, locus YDR101C, strain arx1, active compounds read low 1.02 | [5] 1 | S. cerevisiae deletion strains, locus YDR162C, strain NBP2, active compounds read low 0.965 | S. cerevisiae deletion strains, locus YDR318W, strain mcm21, active compounds read low 0.979 | S. cerevisiae deletion strains, locus YDR388W, active compounds read low 0.997 | S. cerevisiae deletion strains, locus YDR502C, strain sam2, active compounds read low 1.01 | [6] 0.997 | S. cerevisiae deletion strains, locus YER110C, active compounds read low 1 | S. cerevisiae deletion strains, locus YER155C, strain BEM2, active compounds read low 1.01 | S. cerevisiae deletion strains, locus YER167W, strain BCK2, active compounds read low 0.999 | S. cerevisiae deletion strains, locus YGL078C, strain dbp3, active compounds read low 0.997 | S. cerevisiae deletion strains, locus YGL086W, strain mad1, active compounds read low 1.02 | S. cerevisiae deletion strains, locus YGL248W, strain PDE1, active compounds read low 0.994 | [7] 1 | S. cerevisiae deletion strains, locus YGR135W, strain pre9, active compounds read low 0.97 | S. cerevisiae deletion strains, locus YGR252W, strain gcn5, active compounds read low 0.906 | [8] 1 | S. cerevisiae deletion strains, locus YHR079C, strain IRE1 (second series), active compounds read low 1.01 | S. cerevisiae deletion strains, locus YHR094C, strain hxt1, active compounds read low 1 | S. cerevisiae deletion strains, locus YHR129C, strain ARP1, active compounds read low 1.01 | S. cerevisiae deletion strains, locus YHR200W, strain rpn10, active compounds read low 1 | S. cerevisiae deletion strains, locus YIL066C, strain RNR3, active compounds read low 1 | S. cerevisiae deletion strains, locus YIL073C, strain SPO22, active compounds read low 1.05 | S. cerevisiae deletion strains, locus YIL125W, strain kgd1, active compounds read low 1.02 | S. cerevisiae deletion strains, locus YIR030C, strain dcg1, active compounds read low 1.01 | S. cerevisiae deletion strains, locus YJL095W, strain BCK1, active compounds read low 0.987 | S. cerevisiae deletion strains, locus YJL134W, strain LCB3, active compounds read low 0.999 | S. cerevisiae deletion strains, locus YJL168C, strain set2, active compounds read low 1 | S. cerevisiae deletion strains, locus YJL187C, strain SWE1 (second series), active compounds read low 0.997 | [11] 1.01 | S. cerevisiae deletion strains, locus YKL009W, strain mrt4, active compounds read low 1.01 | S. cerevisiae deletion strains, locus YKL068W, active compounds read low 1 | S. cerevisiae deletion strains, locus YKL085W, strain MDH1 (second series), active compounds read low 1 | S. cerevisiae deletion strains, locus YKL085W, strain MDH1, active compounds read low 1 | [30] 1 | S. cerevisiae deletion strains, locus YKR001C, strain vps1, active compounds read low 1.02 | [13] 1.01 | S. cerevisiae deletion strains, locus YLR058C, strain SHM2, active compounds read low 0.985 | S. cerevisiae deletion strains, locus YLR102C, strain apc9, active compounds read low 1 | [16] 0.993 | S. cerevisiae deletion strains, locus YLR268W, strain sec22, active compounds read low 1.03 | S. cerevisiae deletion strains, locus YLR330W, strain CHS5, active compounds read low 1.01 | S. cerevisiae deletion strains, locus YLR342W, strain FKS1 (second series), active compounds read low 0.976 | S. cerevisiae deletion strains, locus YLR371W, strain rom2, active compounds read low 1.02 | S. cerevisiae deletion strains, locus YLR418C, strain cdc73, active compounds read low 0.96 | S. cerevisiae deletion strains, locus YML016C, strain PPZ1, active compounds read low 0.997 | S. cerevisiae deletion strains, locus YML032C, strain rad52, active compounds read low 0.966 | S. cerevisiae deletion strains, locus YML124C, strain tub3, active compounds read low 0.996 | S. cerevisiae deletion strains, locus YMR078C, strain ctf18, active compounds read low 1.02 | S. cerevisiae deletion strains, locus YMR223W, strain ubp8, active compounds read low 0.972 | [19] 1 | [31] 1.02 | S. cerevisiae deletion strains, locus YNL067W, strain RPL9B, active compounds read low 1 | [20] 1.01 | [21] 0.997 | S. cerevisiae deletion strains, locus YNL233W, strain BNI4, active compounds read low 1 | S. cerevisiae deletion strains, locus YNL250W, strain rad50, active compounds read low 1.01 | S. cerevisiae deletion strains, locus YNL271C, strain bni1, active compounds read low 1.01 | S. cerevisiae deletion strains, locus YNL298W, strain CLA4, active compounds read low 0.99 | S. cerevisiae deletion strains, locus YNL307C, strain MCK1, active compounds read low 1.01 | S. cerevisiae deletion strains, locus YNR052C, strain pop2, active compounds read low 0.971 | [25] 1.06 | S. cerevisiae deletion strains, locus YOL012C, strain htz1 0.744 | S. cerevisiae deletion strains, locus YOL147C, strain pex11, active compounds read low 1 | S. cerevisiae deletion strains, locus YOR061W, strain CKA2, active compounds read low 0.998 | S. cerevisiae deletion strains, locus YOR069W, strain VPS5, active compounds read low 1 | S. cerevisiae deletion strains, locus YOR136W, strain idh2, active compounds read low 1.02 | S. cerevisiae deletion strains, locus YOR144C, strain elg1, active compounds read low 1.01 | S. cerevisiae deletion strains, locus YOR184W, strain ser1, active compounds read low 1 | S. cerevisiae deletion strains, locus YOR316C, strain cot1, active compounds read low 1.01 | [26] 0.983 | [27] 0.988 | S. cerevisiae deletion strains, locus YPR119W, strain clb2, active compounds read low 1.01 | S. cerevisiae deletion strains, locus YPR141C, strain kar3, active compounds read low 1.01 | S. cerevisiae deletion strains, locus YPR163C, strain tif3, active compounds read low 1.01 | S. cerevisiae deletion strains, locus YPR167C, strain met16, active compounds read low 0.992 | S. cerevisiae deletion strains, strain wtn01, active compounds read low 1.03 | [29] 0.989
